The other results are listed elsewhere or left out. Active and inactive are the calls of the source.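 Rule for the calls: active = a half-inhibiting concentration could be measured and was below 100 µM; inactive = the rest.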
Tested on: Thioredoxin reductase 1 (TXNRD1), rat
Experiment: qHTS Assay for Inhibitors of Mammalian Selenoprotein Thioredoxin Reductase 1 (TrxR1): DTNB Assay
Settings: purified TrxR1, DTNB reduction, A412
Excerpt: The selenoprotein thioredoxin reductase (TrxR; EC 1.8.1.9) is a FAD containing homodimeric pyridine nucleotide-disulfide oxidoreductase with many cellular roles. Together with NADPH and its prime substrate thioredoxin (Trx), the enzyme forms the core of the Trx system. The mammalian Trx system exerts a wide spectrum of functions including redox regulation, antioxidant defense, regulation of transcription factors as well as support of cell growth and replication. Many of these functions involve the reduction of Trx, which may subsequently reduce a number of different substrates including ribonucleotide reductase, peroxiredoxins or NFkB. Mammalian TrxR itself also has a broad substrate specificity, reducing both protein and non-protein substrates, including low molecular weight compounds such as dehydroascorbate, lipoic acid, ubiquinone, and juglone. In addition, several drugs in clinical use for anticancer treatment are indeed known to target TrxR1. This orthogonal DTNB assay seeks to further characterize cherry picks. NIH Molecular Libraries Probe Production Network [MLPCN] NIH Chemical Genomics Center [NCGC] MLPCN Grant: MH090846 Assay Provider: Elias Arner, Karolinska Institute
15 nM TrxR1 is reduced by 250 microM NADPH in TE buffer [50 mM Tris-HCl (pH 7.5), 2 mM EDTA] in a 96-well microtiter plate. Compounds are then added and incubated for 30 min at 30 degrees C. During compound incubation, NADPH consumption is followed by the decrease in absorbance at 340 nm using a VersaMax microplate reader (Molecular Devices) to determine substrate potential of the compound. DTNB is subsequently added to a final concentration of 2.5 mM, and the formation of TNB- is followed at 412 nm at 30 degrees C to assess inhibitory activity of the compound.

Row | SMILES | Potency
1 | CC1CCN(C(=O)c2ccc(S(=O)(=O)Cc3cc(F)ccc3F)c([N+](=O)[O-])c2)CC1 | 317 nM (active)
2 | O=C(/C=C/c1ccco1)Nc1cccc(-c2nc3ccccc3[nH]2)c1 | 10300 nM (active)
3 | Cc1ccccc1-c1nc(CS(=O)(=O)CC(=O)N2CCc3ccccc3C2)c(C)o1 | 292 nM (active)

Source: PubChem BioAssay AID652256 (National Center for Advancing Translational Sciences (NCATS), 2013)
